# Measurements reported in PMC5540273 (PLoS ONE, 2017).
# Columns and labels:
# Conditions in all cases: concentration: 1 μM, replicates: in singlicate; n = 1
# PDGFRB = tested on: PDGFRB
# PDPK1 = tested on: PDPK1
# PFTAIRE2 = tested on: PFTAIRE2
# PFTK1 = tested on: T1, PFTK1
# T1 construct: gene CDK14
# PHKG1 = tested on: PHKG1
# PHKG2 = tested on: PHKG2
# PIK3C2B = tested on: PIK3C2B
# PIK3C2G = tested on: PIK3C2G
# PIK3CA = tested on: PIK3CA
# PIK3CB = tested on: PIK3CB
# PIK3CD = tested on: PIK3CD
# PIK3CG = tested on: PIK3CG
# PIK4CB = tested on: T2, PIK4CB
# T2 construct: gene PI4KB
# PIKFYVE = tested on: PIKFYVE
# PIM1 = tested on: PIM1
# PIM2 = tested on: PIM2
# PIM3 = tested on: PIM3
# PIP5K1A = tested on: PIP5K1A
# PIP5K1C = tested on: PIP5K1C
# PIP5K2B = tested on: PIP5K2B
# 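Further: KINOMEscan kinase panel screen.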
Structure (SMILES),%Inh (PDGFRB) [%],%Inh (PDPK1) [%],%Inh (PFTAIRE2) [%],%Inh (PFTK1) [%],%Inh (PHKG1) [%],%Inh (PHKG2) [%],%Inh (PIK3C2B) [%],%Inh (PIK3C2G) [%],%Inh (PIK3CA) [%],%Inh (PIK3CB) [%],%Inh (PIK3CD) [%],%Inh (PIK3CG) [%],%Inh (PIK4CB) [%],%Inh (PIKFYVE) [%],%Inh (PIM1) [%],%Inh (PIM2) [%],%Inh (PIM3) [%],%Inh (PIP5K1A) [%],%Inh (PIP5K1C) [%],%Inh (PIP5K2B) [%]
CCC(CC)(CC)n1cnc2c(N)ncnc21 [SKF-97620],0,0,0,0,0,0,0,9,6,27,22,5,40,33,0,6,5,30,9,0
Cl.Cn1ccc(-c2cccc(Nc3ccnc4cc(-c5nccs5)ccc34)c2)n1 [GW525701],40,0,0,5,0,0,0,0,0,0,0,0,0,30,12,0,0,48,36,14
NC(=O)c1sc(-n2cnc3ccccc32)cc1OCc1ccccc1F [GSK1024306],2,19,7,6,0,0,0,0,0,0,39,0,0,20,21,0,0,0,53,0
Cl.Fc1ccccc1COc1ccc(Nc2ncnc3ccc(-c4nnc(C(F)(F)F)o4)cc23)cc1Cl [GW424170],20,0,6,0,0,7,0,0,0,0,0,0,0,0,0,0,0,66,36,7
COc1ccc(-c2oc3ncnc(N)c3c2-c2ccc(OC)cc2)cc1 [SB-589132],41,0,17,0,0,0,0,10,0,0,4,10,10,23,0,0,0,48,54,11
CSc1nn2c(=O)cc(N3CCOCC3)nc2n1Cc1cccc(Cl)c1Cl [GSK2347225],24,0,45,20,0,0,80,33,15,100,85,56,0,37,8,0,0,0,27,4
Fc1ccc(-c2ncn(CCCNCc3ccccc3)c2-c2ccncc2)cc1,24,6,0,0,0,16,1,31,3,0,3,4,24,2,10,23,28,0,0,12
FC(F)(F)c1cc(Nc2nccc(-c3c(-c4ccc(Cl)cc4)nn4ncccc34)n2)ccc1Cl [GW829351],3,0,0,0,0,0,0,0,0,0,0,0,0,16,0,0,0,10,0,0
CCn1c(-c2ccncc2)nc2cnccc21 [SB-735216],1,0,0,3,3,0,19,0,0,0,0,14,21,0,0,0,21,28,0,23
CC(C)(C)c1ccc(-n2cnc3c(N)ncnc32)cc1 [SKF-97263],31,5,16,32,0,0,100,12,100,0,28,100,30,0,9,0,0,0,0,2
